This is a sample that favours compounds with a hit; in the whole collection about 17% have one here.
DT40 TDP1 CPT = growth inhibition of DT40 Tdp1-/-;hTDP1 cells with camptothecin (screen for TDP1 inhibitors) | 420,000 tested, 12% active | Potency, µM (highest dose often 46.2 µM), hits mostly inhibitors | AID 686979 | chicken DT40 Tdp1-/-;hTDP1 cells + 20 nM CPT, ATP luminescence, 48 h; further: nearly all actives have a fitted effect of over 55% in size
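Chicken DT40 Tdp1-/- cells stably complemented with human TDP1 were seeded at 400 cells/well in medium containing 20 nM camptothecin, exposed to pin-transferred compounds, and grown at 37 °C for at least 48 hr. Viability was read as ATP luminescence.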
TDP1 cell noCPT = qHTS for Inhibitors of human tyrosyl-DNA phosphodiesterase 1 (TDP1): qHTS in cells in absence of CPT. Potency, µM (series often up to 46.2 µM), most hits filed as inhibitors. 420,000 tested, 15% active. AID 686978, 2013. DT40 Tdp1-/- hTDP1 cells, no CPT, ATP luminescence, 48 h; further: nearly all actives have a fitted effect of over 55% in size
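No-CPT arm: Tdp1-/-;hTDP1 DT40 cells (400/well) plus compounds, incubated ≥48 hr at 37 °C. Readout CellTiter-Glo luminescence.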
TDP1 inh = blocks human tyrosyl-DNA phosphodiesterase 1. Q9NUW8. recombinant TDP1, AlphaScreen DNA substrate cleavage. Potency, µM (top dose mostly 130 µM), usual class: inhibitors. 350,000 tested, 0.28% active. AID 485290; further: nearly all actives have a fitted effect of over 40% in size
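Tdp1 1 nM final; 15 min RT w/ cpd; substrate 15 nM, 5 min; beads 10 ug/ml, 10 min; AlphaScreen read. Neg ctrl: no enzyme.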
ClpP mod = qHTS Assay for Activators of ClpP; Potency, µM (highest dose often 57.5 µM); ATP-dependent Clp protease proteolytic subunit (Bacillus subtilis (strain 168)), P80244; 340,000 tested, 1.9% active; purified B. subtilis ClpP, FRET peptide cleavage, 20 min; active means well fitted falling curve with a large enough effect; inconclusive means small, poorly fitted or top-dose-only effect; inactive means no such curve, though single readings can be large or run the other way; further: the source files actives as falling curves though it sought activators and does not explain the sign; nearly all actives have a fitted effect of over 65% in size
Target sequence (P80244 whole entry, looked up): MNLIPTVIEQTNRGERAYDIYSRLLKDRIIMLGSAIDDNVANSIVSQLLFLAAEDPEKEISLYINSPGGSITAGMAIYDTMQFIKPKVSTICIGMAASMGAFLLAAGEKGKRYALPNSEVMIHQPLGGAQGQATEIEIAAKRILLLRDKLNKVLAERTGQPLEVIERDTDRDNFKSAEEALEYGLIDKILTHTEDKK
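ClpP 10 microg/mL final, pH 8 Tris/KCl buffer with BSA, glycerol, Tween-20; compound pinned in; FRET-FV substrate; RT 20 min; Ex320/Em430; ΔFRET vs ADEP 5.8 microM, DMSO, no enzyme.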
Hits are given with their value; - = inactive; ? = inconclusive; . = no result shown; [ ] = remark or other dose. Unless noted, the call rests on the fitted dose curve; in most records, active means well fitted curve in the direction sought with a large enough effect; inconclusive means small, poorly fitted or top-dose-only effect, or another doubt; inactive means no such curve, though single readings can be large; an effect the other way counts as inactive or inconclusive.

SMILES | DT40 TDP1 CPT | TDP1 cell noCPT | TDP1 inh | ClpP mod
COc1ccc(NC(=O)CCCCC(=O)Nc2ccc(OC)cc2)cc1 | - | - | . | ?
Cc1ccc(-c2cc(-c3ccccc3)c(C#N)c(N)n2)o1 | 23µM | 15µM | - | -
CC(C)c1ccc([C@@H]2O[C@H](CCc3ccccc3)CC3=C2C(=O)OC(C)(C)O3)cc1 | ? | 16.4µM | . | -
Cc1ccc(NC(=O)CSc2ncn[nH]2)cc1S(=O)(=O)N1CCOCC1 | - | - | - | .
CC1(C)C(=O)Nc2ccccc2N1C(=O)COC(=O)COc1ccc(C#N)cc1 | - | - | - | -
Cc1ccc(NCc2cccn2-c2nnc(N3CCC(C(=O)NCCc4ccc(Cl)cc4)CC3)s2)cc1 | ? | 13µM | - | -
CCc1c(-c2ccccc2F)ncn1Cc1cccc(-c2ccccc2)c1 | 2.6µM | 2.6µM | . | -
CCc1ccccc1NC(=O)Cn1nc(C)c2nn(-c3ccc(Cl)cc3)c(C)c2c1=O | ? | 15µM | - | -
COC(=O)c1sc(S(=O)(=O)NCCC(=O)O)c(C(=O)OC)c1C | - | - | - | .
COc1ccc2[nH]c(=O)c(CN(Cc3cccnc3)C(=O)Nc3ccccc3)cc2c1 | ? | ? | - | 32µM
CCN(CC)CCN1C2=C(C(=O)CC(C)(C)C2)C(c2cccc(F)c2)C2=C1CC(C)(C)CC2=O | - | ? | - | .
Cc1cc(=O)[nH]c(Nc2cccc(Cl)c2C)n1 | - | - | . | -
Clc1ccc(COc2cccc(CNCc3ccncc3)c2)cc1 | ? | 18µM | - | .
O=C(C1CCCN(S(=O)(=O)c2ccccc2)C1)N1CCN(c2ccccc2)CC1 (stereo unspecified) | ? | ? | - | -
CCCSC1=C(C#N)C(c2ccc(OC)cc2)C2=C(CC(C)(C)CC2=O)N1 (stereo unspecified) | 5.17µM | 4.11µM | - | -
COc1ccc(C(Nc2ccccn2)c2ccc3ccc(C)nc3c2O)cc1C (stereo unspecified) | ? | ? | . | -
c1ccc(N2CCN(c3cccc(-c4cc5ccccc5s4)n3)CC2)nc1 | - | - | . | -
COC(=O)N/N=C/c1cc(C)n(-c2ccc(Br)cc2)c1C | - | ? | - | -
COc1ccc(CCC(=O)NCc2nc3cccnc3n2Cc2cccc(OC)c2)cc1 | ? | ? | - | -
O=S1(=O)N[C@@H](Cc2ccccc2)COc2cccc(N3CCN(Cc4ccccc4F)CC3)c21 | ? | 18µM | . | -
Cc1ccc(-n2c(SCC(N)=O)nc3c([nH]c4ccccc43)c2=O)cc1 | 15µM | 26µM | - | -
CCOc1cccc(C(=O)Nc2c(C(=O)c3ccc(OC)cc3)oc3ccccc23)c1 | - | - | - | -
Cc1cccc(CNC(=O)c2cnn(-c3nccc(-c4ccccc4F)n3)c2C)n1 | -[9.04 µM] | - | . | .
O=C(NCC(c1cccnc1)N1CCN(c2ccc(F)cc2)CC1)c1ccc(F)cc1 (stereo unspecified) | ? | 16µM | - | -
COc1ccc(/C=C/c2nc3cc(-c4ccccc4)ccc3o2)cc1O | 9.2µM | 9.2µM | - | 13µM
SMILES | DT40 TDP1 CPT | TDP1 cell noCPT | TDP1 inh | ClpP mod
C=CCn1c(SCC(=O)NCCC2=CCCCC2)nc2ccc(Cl)cc2c1=O | 23µM | ? | - | -
COC(=O)Cc1c(C)c2ccc(OC(C)C)cc2oc1=O | - | - | . | -
COc1ccccc1/C=C/c1ccc2ccccc2n1 | ? | 16µM | . | -
COc1ccc2oc(=O)c(/C(N)=N/NC(=O)c3ccncc3)cc2c1 | - | - | 50.1µM | .
COC(=O)c1ccccc1OCCOCCOc1cccc2ccc(C)nc12 | ? | 23µM | - | -
COC(=O)c1c(NC(=O)COC(=O)Cn2cnc3ccccc32)sc2c1CCCC2 | - | ? | - | -
CC(=O)c1ccc(-c2cccc(-c3nc4ccccn4c3NC3CCCCC3)c2)cc1 | 23µM | 15µM | - | -
CCN(CC)CCNC(=O)C1CCN(c2cc(C)nc3c(-c4ccc(Cl)cc4)c(C)nn23)CC1 | 3.66µM | 4.11µM | - | -
C[C@@H](NCc1cc(Br)cc2[nH]c(=O)c(=O)[nH]c12)P(=O)(O)O | - | - | - | .
CCC1CN(C(=O)NCc2ccccc2)c2cc(C)ccc2O1 (stereo unspecified) | ? | ? | - | -
COc1ccc(C(=O)Nc2nc3c(s2)CCc2cc(OC)ccc2-3)cc1 | 23µM | 26µM | - | ?
O=c1[nH]c(Cc2ccccc2)nc2scc(-c3ccccc3)c12 | ? | ? | - | -
COc1cc(/C=C2\SC(N)=NC2=O)ccc1O | 12µM | 4.6µM | - | .
COc1ccc(C(=O)N/N=C(\CCC(=O)O)c2ccc(C(C)(C)C)cc2)cc1OC | - | - | - | .
CCCCn1c(Oc2cccc(C(=O)OC)c2)nc2c1c(=O)n(C)c(=O)n2C | - | - | - | -
COc1cc2c(cc1OC)C(/C=C/c1ccc(OC)c(OC)c1OC)=NCC2 | ? | ? | - | .
O=C(O)C(c1ccccc1)C1(O)CC2CCC1C2 (stereo unspecified) | - | - | . | -
CC1(C(=O)N2CCC(CO)(Cc3cccc(C(F)(F)F)c3)CC2)CC1 | ? | ? | . | -
C[C@@H]1CN(Cc2ccc3c(c2)CN(Cc2cccn2-c2cccnc2)CCO3)C[C@H](C)O1 | -[9.04 µM] | 15µM | . | .
CC1=C([N+](=O)[O-])C(c2cccc(Br)c2)C2=C(N1)c1ccccc1C2=O (stereo unspecified) | 1.03µM | 1.84µM | - | -
COc1ccc(OC)c(NC(=O)c2nnn(Cc3ccc(Br)cc3F)c2N)c1 | 8.2µM | 18µM | - | -
O=C(Nc1ccc(S(=O)(=O)NCc2ccco2)cc1)c1ccc(F)cc1 | ? | ? | 56µM | .
O=C1CCc2cc(S(=O)(=O)Nc3ccccc3F)cc3c2N1CCC3 | - | - | - | -
CNc1nc(-c2ccccc2)nnc1C(F)(F)F | - | - | - | -
O=C(Cc1ccc([N+](=O)[O-])cc1)N1CCN(c2ccc([N+](=O)[O-])cc2)CC1 | 18.4µM | 7.31µM | . | -
O=C1CC/C=C\C[C@@H](CC(=O)N(CCO)Cc2ccccc2)C(=O)N[C@H](Cc2c[nH]c3ccccc23)CO1 | 16µM | ? | - | -
CC1CCCN(S(=O)(=O)c2ccc(S(=O)(=O)N3CCCN(Cc4ccccc4)C3)cc2)C1 (stereo unspecified) | 16µM | ? | - | -
Cc1c2cnn(CC(=O)Nc3c(F)c(F)cc(F)c3F)c(=O)c2c(C)n1Cc1ccc(F)cc1 | . | . | - | .
CCCCOc1ccc(-c2nn(-c3ccccc3)cc2C2NC(=O)NC(C)=C2C(=O)OC)cc1 (stereo unspecified) | - | - | - | -
COc1ccc(C2=NC(C)(C)Cc3cc(OC)c(OC)cc32)cc1 | - | ? | . | -
